Measurements: PubChem BioAssay (NCATS)
Values joined by “and” are separate entries in the source; they are usually repeats but may differ in a detail not shown here. Identical values can stand only once. Results filed as inconclusive are left out. Entries that show only a call come without a potency. The source holds several records for some structures; these can differ, active in one and inactive in another. Active and inactive are the calls of the source. Unless noted, calls follow the shape of the dose curve; as a rule, active = well fitted curve in the direction sought with a large enough effect; inconclusive = small, poorly fitted or top-dose-only effect, or another doubt; inactive = no such curve, though single readings can be large; an effect the other way counts as inactive or inconclusive.
Potency is read from the fitted curve at half-maximal effect.

Molecular target: Cytochrome P450 2C9 (Homo sapiens) (UniProt P11712)
Sequence (P11712 whole entry, looked up): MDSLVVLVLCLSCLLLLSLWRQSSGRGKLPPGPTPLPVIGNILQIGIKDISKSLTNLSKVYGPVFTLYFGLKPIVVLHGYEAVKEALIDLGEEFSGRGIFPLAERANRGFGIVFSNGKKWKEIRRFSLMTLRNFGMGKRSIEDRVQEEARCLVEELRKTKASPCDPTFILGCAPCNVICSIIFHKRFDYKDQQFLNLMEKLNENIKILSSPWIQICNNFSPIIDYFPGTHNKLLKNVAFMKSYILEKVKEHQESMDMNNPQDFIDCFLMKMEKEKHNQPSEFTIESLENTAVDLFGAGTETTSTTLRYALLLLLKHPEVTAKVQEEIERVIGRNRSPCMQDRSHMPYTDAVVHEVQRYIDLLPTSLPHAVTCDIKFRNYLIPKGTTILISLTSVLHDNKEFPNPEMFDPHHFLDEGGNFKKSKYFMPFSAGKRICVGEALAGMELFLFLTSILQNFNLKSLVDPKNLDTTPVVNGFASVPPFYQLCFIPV
Assay: Cytochrome P450 family 2 subfamily C member 9 (CYP2C9) small molecule antagonists: luciferase biochemical (cell-free) qHTS assay (AID 1645842; active = well fitted curve in the direction sought with a large enough effect in the repeat runs; an effect the other way counts as inactive or inconclusive; also: nearly all actives have a fitted effect of over 55% in size)
Settings: P450-Glo CYP2C9 enzyme assay, luciferin luminescence; series mostly up to 57.4 µM
In short: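 Luminescence, after 20 min with luciferin detection reagent, reflected CYP2C9 turnover during a 1 h NADPH-driven reaction at 37C. Enzyme-substrate mix contained 0.4% bovine serum albumin and was preincubated with compound 10 min at room temperature.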
For `O=C(O)CN1C(=O)c2cccc3cccc(c23)C1=O`, the Potency was “inactive”.
In the case of `O=C(CCCN1CCN(c2ccccn2)CC1)c1ccc(F)cc1`, the Potency is reported as 12.3 µM (active).
For `CC(=O)CCC(=O)O`, the Potency was “inactive”.
For `O=c1cc(CO)occ1O`, the Potency was “inactive”.
In the case of `COc1ccc2cc1Oc1cc3c(cc1OC)CC[N+](C)(C)[C@H]3Cc1ccc(cc1)Oc1c(OC)c(OC)cc3c1[C@@H](C2)[N+](C)(C)CC3`, the Potency is reported as “inactive”.
In the case of `CC(C)(O)c1ccccc1CC[C@@H](SCC1(CC(=O)O)CC1)c1cccc(/C=C/c2ccc3ccc(Cl)cc3n2)c1`, the Potency is reported as “inactive”.
For `NC(=O)N/N=C/c1ccc([N+](=O)[O-])o1`, the Potency was “inactive”.
For `CC1(C)OC(=O)NC1=O`, the Potency was “inactive”.
In the case of `CC1(C)Oc2ccc(C#N)cc2[C@@H](N2CCCC2=O)[C@@H]1O`, the Potency is reported as “inactive”.
For `CCn1cc(C(=O)O)c(=O)c2cnc(N3CCNCC3)nc21`, the Potency was “inactive”.
With `Oc1cn2c(n1)Nc1ccc(Cl)c(Cl)c1C2` the Potency was 6.74 µM (active).
In the case of `O=Cc1ccccc1C=O`, the Potency is reported as “inactive”.
For `CC(=O)Oc1c(C)c(C)c2c(c1C)CC[C@@](C)(CCC[C@H](C)CCC[C@H](C)CCCC(C)C)O2`, the Potency was “inactive”.
With `NC(=O)c1ncn([C@@H]2O[C@H](CO)[C@@H](O)[C@H]2O)c1N` the Potency was “inactive”.
For `COc1cc2[nH]c(=O)[nH]c(=O)c2cc1OC`, the Potency was “inactive”.
In the case of `NCCNCCNCCNCCN`, the activity change, negative = inhibition is reported as 18.2% [at 11.5 µM] (inactive).
For `O=C(O)CC(O)C(=O)O` (stereo not drawn), the Potency was “inactive”.
For `CC[C@@]1(c2ccccc2)NC(=O)N(C)C1=O`, the Potency was “inactive”.
For `O=c1cc[nH]c(=S)[nH]1`, the Potency was “inactive”.
In the case of `CC1(C)[C@@H]2CC[C@@]1(C)C(=O)C2`, the Potency is reported as “inactive”.
For `C[C@@H]1CN(c2c(F)c(F)c3c(=O)c(C(=O)O)cn(C4CC4)c3c2F)C[C@H](C)N1`, the Potency was “inactive”.
For `CC(=O)O[C@@]12CO[C@@H]1C[C@H](O)[C@@]1(C)C(=O)[C@H](O)C3=C(C)[C@@H](OC(=O)[C@H](O)[C@@H](NC(=O)OC(C)(C)C)c4ccccc4)C[C@@](O)([C@@H](OC(=O)c4ccccc4)[C@H]21)C3(C)C`, the Potency was “inactive”.
With `Cc1cc2nc3c(=O)[nH]c(=O)nc-3n(C[C@H](O)[C@H](O)[C@H](O)CO)c2cc1C` the Potency was “inactive”.
In the case of `Oc1ccc(C(O)CNCCCCCCNCC(O)c2ccc(O)c(O)c2)cc1O` (stereo not drawn), the Potency is reported as “inactive”.
For `O=C(Oc1ccccc1C(=O)O)c1ccccc1O`, the Potency was “inactive”.
With `CC1(C)CO[C@@H](CC(=O)O)CN1` the Potency was “inactive”.
With `CCCCC/C(C=O)=C\c1ccccc1` the Potency was “inactive”.
In the case of `CCN(CC)C(=O)Nc1ccc(OCC(O)CNC(C)(C)C)c(C(C)=O)c1` (stereo not drawn), the Potency is reported as “inactive”.
With `O=C1Nc2ccc(Cl)cc2[C@@](C#CC2CC2)(C(F)(F)F)O1` the Potency was 17.4 µM (active).
With `CCCc1c(OCCCCc2nn[nH]n2)ccc(C(C)=O)c1O` the Potency was 0.138 µM (active).
With `C[C@]12CC[C@@H]3c4ccc(O)cc4CC[C@H]3[C@@H]1CC[C@@H]2OC(=O)CCC1CCCC1` the Potency was 19 µM (active).
With `COc1ccccc1O` the Potency was “inactive”.
For `CCC(=O)Nc1ccc(O)cc1`, the Potency was “inactive”.

Molecular target: Papain (Carica papaya) (UniProt P00784)
Sequence (P00784 whole entry, looked up): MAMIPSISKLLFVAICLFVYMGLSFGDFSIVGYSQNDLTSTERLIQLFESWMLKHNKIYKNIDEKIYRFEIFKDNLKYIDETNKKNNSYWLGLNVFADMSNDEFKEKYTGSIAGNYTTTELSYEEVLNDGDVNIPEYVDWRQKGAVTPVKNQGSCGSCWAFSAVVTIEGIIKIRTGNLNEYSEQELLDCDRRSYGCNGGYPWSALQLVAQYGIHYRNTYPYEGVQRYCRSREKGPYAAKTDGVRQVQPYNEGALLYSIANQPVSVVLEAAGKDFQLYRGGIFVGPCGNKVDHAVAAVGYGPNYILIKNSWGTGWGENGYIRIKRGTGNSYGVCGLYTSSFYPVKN
Assay: Primary qHTS assay for inhibitors of the protease papain (AID 1645873);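 also: papain turnover of Z-FR-AMC read as the AMC fluorescence gain over 10 min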
Settings: papain Z-FR-AMC cleavage, AMC fluorescence; series mostly up to 49.8 µM
For `CC1=C(CC(=O)O)c2cc(F)ccc2/C1=C\c1ccc(S(C)=O)cc1` (stereo not drawn), the Potency was “inactive”.
With `N=c1c[n+](N2CCOCC2)[n-]o1` the Potency was “inactive”.
With `CC(C)(C(=O)O)c1ccc(C(O)CCCN2CCC(C(O)(c3ccccc3)c3ccccc3)CC2)cc1` (stereo not drawn) the Potency was “inactive”.
In the case of `C[C@]12CC[C@@H]3c4ccc(O)cc4CC[C@H]3[C@@H]1CCC2=O`, the Potency is reported as “inactive”.
With `CC1=C(CC(=O)O)c2cc(F)ccc2/C1=C\c1ccc(S(C)(=O)=O)cc1` the Potency was “inactive”.
For `CC(C)NC[C@H](O)c1ccc(O)c(O)c1`, the Potency was 1.12 µM (active) and inactive.
With `CC(C)(C)[C@]1(O)CCN2C[C@H]3c4ccccc4CCc4cccc(c43)[C@@H]2C1` the Potency was “inactive and 15.8 µM (active)”.

System: not listed separately
Assay: Primary qHTS for inhibitors of nuclear receptor binding SET domain protein 2 (NSD2) in an isogenic RCH-ACV NSD2 p.E1099K mutant (9B) (AID 1645876); also: nearly all actives have a fitted effect of over 70% in size
Settings: RCH-ACV (leukaemia line) NSD2 E1099K (9B) viability, CellTiter-Glo, 72 h; series mostly up to 44.9 µM
In the case of `O=C(O)CN1C(=O)c2cccc3cccc(c23)C1=O`, the Potency is reported as “inactive”.
With `O=C(CCCN1CCN(c2ccccn2)CC1)c1ccc(F)cc1` the Potency was “inactive”.
With `CC(=O)CCC(=O)O` the Potency was “inactive”.
In the case of `O=c1cc(CO)occ1O`, the Potency is reported as “inactive”.
For `COc1ccc2cc1Oc1cc3c(cc1OC)CC[N+](C)(C)[C@H]3Cc1ccc(cc1)Oc1c(OC)c(OC)cc3c1[C@@H](C2)[N+](C)(C)CC3`, the Potency was “inactive”.
In the case of `CC(C)(O)c1ccccc1CC[C@@H](SCC1(CC(=O)O)CC1)c1cccc(/C=C/c2ccc3ccc(Cl)cc3n2)c1`, the Potency is reported as “inactive”.
For `CC1(C)OC(=O)NC1=O`, the Potency was “inactive”.
In the case of `CCn1cc(C(=O)O)c(=O)c2cnc(N3CCNCC3)nc21`, the Potency is reported as “inactive”.
In the case of `Oc1cn2c(n1)Nc1ccc(Cl)c(Cl)c1C2`, the Potency is reported as “inactive”.
With `O=Cc1ccccc1C=O` the Potency was “inactive”.
With `CC(=O)Oc1c(C)c(C)c2c(c1C)CC[C@@](C)(CCC[C@H](C)CCC[C@H](C)CCCC(C)C)O2` the Potency was “inactive”.
For `NC(=O)c1ncn([C@@H]2O[C@H](CO)[C@@H](O)[C@H]2O)c1N`, the Potency was “inactive”.
With `COc1cc2[nH]c(=O)[nH]c(=O)c2cc1OC` the Potency was “inactive”.
In the case of `NCCNCCNCCNCCN`, the activity change, negative = viability loss is reported as -1.38% [at 9.23 µM] (inactive).
In the case of `O=C(O)CC(O)C(=O)O` (stereo not drawn), the Potency is reported as “inactive”.
For `CC[C@@]1(c2ccccc2)NC(=O)N(C)C1=O`, the Potency was “inactive”.
In the case of `CC1(C)[C@@H]2CC[C@@]1(C)C(=O)C2`, the Potency is reported as “inactive”.
In the case of `C[C@@H]1CN(c2c(F)c(F)c3c(=O)c(C(=O)O)cn(C4CC4)c3c2F)C[C@H](C)N1`, the Potency is reported as “inactive”.
For `CC(=O)O[C@@]12CO[C@@H]1C[C@H](O)[C@@]1(C)C(=O)[C@H](O)C3=C(C)[C@@H](OC(=O)[C@H](O)[C@@H](NC(=O)OC(C)(C)C)c4ccccc4)C[C@@](O)([C@@H](OC(=O)c4ccccc4)[C@H]21)C3(C)C`, the Potency was 0.0027 µM (active).
In the case of `Cc1cc2nc3c(=O)[nH]c(=O)nc-3n(C[C@H](O)[C@H](O)[C@H](O)CO)c2cc1C`, the Potency is reported as “inactive”.
With `Oc1ccc(C(O)CNCCCCCCNCC(O)c2ccc(O)c(O)c2)cc1O` (stereo not drawn) the Potency was “inactive”.
With `O=C(Oc1ccccc1C(=O)O)c1ccccc1O` the Potency was “inactive”.
In the case of `CC1(C)CO[C@@H](CC(=O)O)CN1`, the Potency is reported as “inactive”.
In the case of `CCCCC/C(C=O)=C\c1ccccc1`, the Potency is reported as “inactive”.
For `CCN(CC)C(=O)Nc1ccc(OCC(O)CNC(C)(C)C)c(C(C)=O)c1` (stereo not drawn), the Potency was “inactive”.
In the case of `O=C1Nc2ccc(Cl)cc2[C@@](C#CC2CC2)(C(F)(F)F)O1`, the Potency is reported as 18.6 µM (active).
In the case of `C[C@]12CC[C@@H]3c4ccc(O)cc4CC[C@H]3[C@@H]1CC[C@@H]2OC(=O)CCC1CCCC1`, the Potency is reported as “inactive”.
For `CCC(=O)Nc1ccc(O)cc1`, the Potency was “inactive”.
